Bioassay records deposited in PubChem by National Center for Advancing Translational Sciences (NCATS).
G9a block – inhibitors of human histone lysine methyltransferase G9a | Q96KQ7 | G9a H3K9 monomethylation, AlphaScreen, 2 h | Potency, µM (top dose mostly 102 µM), for the others: top-dose activity, negative = inhibition, hits mostly inhibitors | 350,000 tested, 8.8% active; further: on the % scale 0 is the no-effect control and ±100 the full control effect; nearly all actives have a fitted effect of over 75% in size
Target sequence (Q96KQ7 913-1193 limits assumed): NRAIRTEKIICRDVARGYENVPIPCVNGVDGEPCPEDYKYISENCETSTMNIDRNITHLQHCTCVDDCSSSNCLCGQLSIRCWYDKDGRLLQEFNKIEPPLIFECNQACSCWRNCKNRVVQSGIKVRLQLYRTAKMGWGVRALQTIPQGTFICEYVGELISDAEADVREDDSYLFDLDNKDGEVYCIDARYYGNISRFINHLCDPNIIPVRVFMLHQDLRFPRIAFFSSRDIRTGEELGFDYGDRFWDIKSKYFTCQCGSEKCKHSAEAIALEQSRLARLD
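Chemiluminescent proximity detection of H3K9 monomethylation, read after 10 min bead incubation in the dark. Reaction: 20 nM G9a, 500 nM biotin-H3K9 peptide, 20 uM SAM cofactor, 2 h, room temperature, following 15 min enzyme-compound preincubation.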
HP1b binding inh – HP1-beta chromodomain-methylated histone interaction inhibition; AlphaScreen HP1-beta / biotin-H3K9me3 peptide binding; Potency, µM (titrated, usually from 114 µM), for the others: at the top dose activity change, negative = inhibition, most hits filed as inhibitors; 390,000 tested, 0.56% active; P83916; further: nearly all actives have a fitted effect of over 70% in size
Target sequence (P83916 whole entry, looked up): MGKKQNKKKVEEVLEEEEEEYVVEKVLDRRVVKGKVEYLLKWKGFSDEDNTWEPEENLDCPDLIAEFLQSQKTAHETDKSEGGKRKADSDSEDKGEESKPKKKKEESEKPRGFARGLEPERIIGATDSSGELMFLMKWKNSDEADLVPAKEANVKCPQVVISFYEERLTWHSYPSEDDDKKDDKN
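AlphaScreen: HP1-beta (50 nM) preformed 30 min with biotin-H3(1-18)K9me3 peptide (50 nM) in PBS pH 7.4, 0.01% Tween-20. Compound added for 30 min at RT, then streptavidin donor/nickel chelate acceptor beads (10 ug/mL) for 30 min.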
JMJD2A Tudor inh – JMJD2A Tudor domain (human) inhibition; AlphaScreen JMJD2A-Tudor / H3K4me3 peptide binding; Potency, µM (titrated, usually from 114 µM), for inactives: at the highest dose activity change, negative = inhibition, hits mostly inhibitors; 390,000 tested, 4.4% active; AID 504339; further: on the % scale 0 is the no-effect control and ±100 the full control effect; nearly all actives have a fitted effect of over 50% in size
PLK1 PBD block – inhibitors of human PLK1 polo-box domain binding. P53350. Plk1 PBD binding of FITC phosphopeptide, fluorescence polarization. Potency, µM, without a hit: max response, negative = inhibition, hits mostly inhibitors. 360,000 tested, 2.8% active; further: series mostly up to about 57 µM; on the % scale 0 is the no-effect control and ±100 the full control effect; nearly all actives have a fitted effect of over 65% in size
12-LOX inh – ALOX12 (human) lipoxygenase inhibition. Potency, µM (titrated, usually from 108 µM), for inactives: at the top dose activity change, negative = inhibition, hits mostly inhibitors. 580,000 tested, 1.1% active. P18054. AID 1671190. purified 12hLO, xylenol orange hydroperoxide absorbance; further: on the % scale 0 is the no-effect control and ±100 the full control effect
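Purified human 12hLO (150 nM final) in 25 mM Hepes, 0.01% Triton X-100, pH 7.0 was preincubated 15 min at room temperature with compound. Then 40 uM arachidonic acid was added, 30 min. Hydroperoxide was read by Fe-XO absorbance ratio 573/405 nm.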
BAZ2B block – blocks human BAZ2B; Q9UIF8; AlphaScreen BAZ2B-H3K14Ac peptide displacement; Potency, µM (top dose mostly 114 µM), inactives show at the top dose activity change, negative = inhibition, actives largely listed as inhibitors; 360,000 tested, 4.4% active; further: on the % scale 0 is the no-effect control and ±100 the full control effect; nearly all actives have a fitted effect of over 60% in size
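Protein-peptide AlphaScreen: BAZ2B 50 nM, b-H3K14Ac 50 nM, 1x PBS pH 7.4 + 0.01% Tween-20. Preincubation 30 min RT; cpd 30 min RT (top 110 uM); beads 20 min RT, light-protected.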
* marks the source's active call; other numbers are inactive results; ? = inconclusive; nt = no result shown; [ ] = dose if it differs, or a comment. Compounds with a hit are over-represented: about 9% of the library has one in this group of screens. The call rests on the fitted dose curve; in most records, active means well fitted curve in the direction sought with a large enough effect; inconclusive means small, poorly fitted or top-dose-only effect, or another doubt; inactive means no such curve, though single readings can be large; an effect the other way counts as inactive or inconclusive. Potency means the concentration at half of the fitted maximal effect.

SMILES	G9a block	HP1b binding inh	JMJD2A Tudor inh	PLK1 PBD block	12-LOX inh	BAZ2B block
O=C(O)c1ccc(N2C(=O)CC(N3C(=O)/C(=C/c4ccc(Cl)cc4)SC3=S)C2=O)cc1 (centres undefined)	?	-19%	?	27µM*	0%	?
CCN1CCN(c2cc(=O)n(Cc3ccc(F)cc3)c(=O)[nH]2)CC1	?	42%	5%	-7%	0%	nt
O=C(O)COCC(=O)N[C@H]1CCN2C(=O)c3ccc(Cl)cc3NC(=O)[C@H]12	nt	nt	nt	nt	-22%[176 µM]	nt
COc1ccc(CCNC(=O)CCc2nnc(Cc3ccc4c(c3)OCO4)o2)cc1	nt	11%	-17%	-15%	?	-8%
CCN(CC)c1ccc(S(=O)(=O)N2CCOCC2)cc1NC(=O)COC(=O)/C=C/c1ccc(C)o1	45µM*	6%	-24%	-7%	-15%	-29%
CCOc1cccc(-c2cc(C(=O)Nc3ccon3)c3ccccc3n2)c1	20µM*	18%	-25%	-8%	15%	-5%
Cc1ccc2c(c1)C(c1ccccc1)N(C(=O)c1ccc(Br)o1)CC(=O)N2 (centres undefined)	40µM*	-1%	?	-13%	?	?
O=[N+]([O-])c1ccc2nc(-c3ccccc3)oc2c1	40µM*	8%	-19%	-12%	19%	-28%
CNC(=O)c1nnsc1S(=O)c1ccc(Cl)cc1 (centres undefined)	35µM*	-6%	-32%	0.95µM*	-7%	-2%
Cc1cc(C)n(CCc2nc(-c3ccc(C)o3)cs2)n1	?	?	79µM*	?	?	?
O=C(CCc1ccccc1)NCC(=O)N1CCN(c2ccccn2)CC1	nt	nt	nt	nt	35%	nt
CC1N(C)c2cc(NC(=O)c3ccco3)ccc2C1(C)C (centres undefined)	?	-11%	?	-8%	?	50µM*
COc1ccc(-n2c(C)c([N+](=O)[O-])c3ccc(O)c(CN4CCCCC4)c32)cc1	25µM*	?	?	-19%	-21%	?
Oc1c(Cl)cc(Cl)cc1C=Nc1ccc(F)c(Cl)c1	nt	nt	nt	nt	-54%	nt
COc1ccccc1OCCNC(=O)c1ccc(S(=O)(=O)N(C)C)cc1	-40%	8%	-11%	-8%	12%	-9%
O=C(NC1CCCC1)C(c1ccncc1)N(Cc1ccccc1)C(=O)c1ccc(-c2ccccc2)[nH]1 (centres undefined)	-12%[59 µM]	-11%	?	-1%	-14%	45µM*
CN(c1ccc(F)cc1)S(=O)(=O)c1ccc(Cl)c(C(=O)NCC(c2ccco2)N2CCCCC2)c1 (centres undefined)	28µM*	-34%	?	3%	0.79µM*	56µM*
CC1CCCC(NC(=O)COC(=O)/C=C/c2ccc3c(c2)OCO3)C1C (centres undefined)	6%[59 µM]	6%	-8%	-1%	-14%	-5%
O=[N+]([O-])c1ccccc1N/N=C\c1ccccc1F	nt	-19%	?	-6%	0%	?
COc1ccc(CC(=O)Nc2c(C(=O)N3CCN(c4ccccc4)CC3)oc3ccccc23)cc1OC	71µM*	3%	?	-5%	16%	-39%[57.1 µM]
COc1ccc(N2CCN(C(=O)CCS(=O)(=O)c3ccc4c(c3)NC(=O)CO4)CC2)cc1	?	-12%	?	24µM*	-5%	-29%
Nc1nccnc1C(=O)NCC(=O)Nc1ccc(F)c(F)c1	nt	nt	nt	nt	16%	nt
Cc1cccc(N2C(=O)CS(=O)(=O)C23C(=O)N(C)c2ccccc23)c1 (centres undefined)	-24%[59 µM]	30%	-10%	nt	-5%	8%[57.1 µM]
COCCN(C(=O)CSc1nc2ccc(C)cc2[nH]1)c1c(N)n(Cc2ccccc2)c(=O)[nH]c1=O	?	22%	-16%	-5%	-10%	-8%
CC(C)NC(=O)c1ccccc1NC(=O)C1COc2ccccc2O1 (centres undefined)	5%[59 µM]	-5%	50µM*	27µM*	0%[57.4 µM]	-1%
SMILES	G9a block	HP1b binding inh	JMJD2A Tudor inh	PLK1 PBD block	12-LOX inh	BAZ2B block
Cc1cc(C)cc(N=C2NC(=O)/C(=C/c3cccs3)S2)c1	?	2%	-31%	-13%	?	-28%
CN(C)S(=O)(=O)c1cccc(NC(=S)N/N=C/c2cccc(O)c2)c1	0%	19%	-4%	-1%	-8%	0%
Cc1cc(/C=C(/C#N)c2nc3ccccc3[nH]2)c(C)n1-c1cccc([N+](=O)[O-])c1	11µM*	-19%	89µM*	-14%	-16%	?
Nc1nc(C23CC4CCC(CC(C4)C2)C3)cs1	?	-1%	-24%	-10%	-15%	-9%
Cc1cc(C)nc(NCC(O)COc2ccccc2C)n1 (centres undefined)	45µM*	26%	-4%	-2%	-10%	0%
O=C([C@H]1C[C@H](Oc2ccccc2)CN1S(=O)(=O)c1ccc(F)cc1)N1CCOCC1	nt	nt	nt	nt	33%	nt
CCOC(=O)c1nn(-c2ccccc2C)c(=O)cc1OCC(=O)Nc1cccc(OC)c1	-22%	42%	-9%	2%	-2%	-2%
COc1ccc(C2C(C#N)=C(N)Oc3cc(O)ccc32)cc1Cl (centres undefined)	?	9%	-29%	-7%	32µM*	-38%
CN1CCc2c(sc3nc(SCC(=O)N4CCOCC4)n(-c4ccc(Cl)cc4)c(=O)c23)C1	71µM*	5%	-25%	-24%	49%	?
COc1ccc(NC(=O)c2ccc(Br)o2)cc1	32µM*	26%	-11%	2%	8%	?
Cc1cc(C)n(Cc2ccc(C(=O)Nc3cccc(Br)c3)o2)n1	79µM*	9%	-9%	-8%	?	-4%
CCOc1ccc2nc(NC(=O)C(NS(=O)(=O)c3cccs3)C(C)C)sc2c1 (centres undefined)	18%[12.7 µM]	19%	-12%	-9%	-13%	12%
CCOC(=O)c1sc(-n2[nH]c(C)cc2=O)nc1C	28µM*	36%	-8%	-7%	0%	6%
CCOC(=O)c1cc(-c2ccc(OC)cc2)n[nH]1	nt	36%	-7%	-7%	119%	1%
NC(=O)c1ccc(NC(=S)NCc2ccco2)cc1	50µM*	14%	-18%	-5%	-7%	1%
COc1cccc(-c2sc3cc(OC)c(OC)cc3c2-c2ccc(OCCN3CCCCC3)cc2)c1	nt	?	32µM*	-18%	nt	nt
O=C1CC(N(CCc2ccccc2)C(=S)Nc2ccccc2)C(=O)N1c1ccc(Br)cc1 (centres undefined)	20%[59 µM]	23%	-16%	3%	?	7%
COc1ccc(CCC(=O)OCC(=O)c2c(N)n(CC(C)C)c(=O)n(C)c2=O)cc1	79µM*	10%	-14%	-6%	5%	?
O=C1c2cc(Cl)ccc2-c2c(O)cc(Cl)cc21	nt	-17%[57 µM]	?	-4%	35µM*	nt
S=c1[nH]nc(-c2ccco2)n1/N=C/c1cccc(Cl)c1Cl	1.4µM*	-38%	35µM*	-29%	?	50µM*
Cc1c(NC(=O)c2cc(-c3ccc(O)cc3)on2)c(=O)n(-c2ccccc2)n1C	-6%	87%	-4%[11.4 µM]	-6%	7%	-1%
COc1ccc(NC(=S)N2CCN(S(=O)(=O)c3ccccc3)CC2)cc1OC	nt	8%	-19%	-4%	nt	?
Nc1ccc2nc(-c3ccccn3)[nH]c2c1	?	25%	?	-1%	0%	45µM*
Cc1ccc(C(=O)O/N=C(\N)c2ccc(C(F)(F)F)cn2)cc1	0%	21%	-18%	-2%	1%	-13%
CNc1ccccc1C(C)(C)c1cc(-c2ccco2)n[nH]1	35µM*	?	?	-9%	?	-77%
CCn1cc(C(=O)NCCOc2ccc(OC)cc2)c2ccccc21	nt	nt	nt	nt	-2%	nt
